In the supplement of paper PMC10849652:
About 7,900 targets were measured; listed, in parts, are those with a hit and a random draw of the rest. About 0.6% of all pairs of compound and target were hits.

The targets below were run with C1=CC(=CC=C1C2=NC3=C(N2)C=C(C=C3)C(=O)N)OC4=CC=C(C=C4)Cl (assay: log2 fold change, soluble protein after heating vs DMSO (PISA); higher = thermal stabilisation; K562 cells, 10 uM, 30 min; active = over 0.2 and 3.5 SD of the protein, either way, in both replicates (recomputed)).
How it was run: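 Quantification of soluble protein used TMTpro 16plex LC-MS/MS, with channel sums equalised. Samples were the supernatant after 21,000xg for 90 min of pooled aliquots from K562 cells (2×10^6 cells/mL) treated with 10 μM compound for 30 min, heated for 3 min over 48°C-58°C, and extracted in PBS with 0.5% NP-40 at 4°C. Values, from duplicates, describe thermal stability against control samples on a log2 fold-change scale.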

Sequence of UniProt P40261 (P40261 whole entry, looked up): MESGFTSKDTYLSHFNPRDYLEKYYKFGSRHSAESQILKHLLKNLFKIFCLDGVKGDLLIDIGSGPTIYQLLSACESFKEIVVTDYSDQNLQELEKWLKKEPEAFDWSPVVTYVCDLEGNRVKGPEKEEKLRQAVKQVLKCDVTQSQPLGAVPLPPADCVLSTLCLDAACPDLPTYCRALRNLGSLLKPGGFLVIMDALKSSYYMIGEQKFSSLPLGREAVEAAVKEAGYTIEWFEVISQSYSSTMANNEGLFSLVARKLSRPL
Sequence of UniProt Q9UH92 (Q9UH92 whole entry, looked up): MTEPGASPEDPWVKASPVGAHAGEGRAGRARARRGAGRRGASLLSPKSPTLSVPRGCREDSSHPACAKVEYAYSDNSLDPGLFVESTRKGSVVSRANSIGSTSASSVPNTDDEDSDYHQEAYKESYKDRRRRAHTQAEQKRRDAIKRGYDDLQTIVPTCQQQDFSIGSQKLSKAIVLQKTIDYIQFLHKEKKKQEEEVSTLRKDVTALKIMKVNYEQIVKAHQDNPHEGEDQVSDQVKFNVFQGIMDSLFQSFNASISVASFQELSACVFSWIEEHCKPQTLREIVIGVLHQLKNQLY
Sequence of UniProt Q9HBL8 (Q9HBL8 whole entry, looked up): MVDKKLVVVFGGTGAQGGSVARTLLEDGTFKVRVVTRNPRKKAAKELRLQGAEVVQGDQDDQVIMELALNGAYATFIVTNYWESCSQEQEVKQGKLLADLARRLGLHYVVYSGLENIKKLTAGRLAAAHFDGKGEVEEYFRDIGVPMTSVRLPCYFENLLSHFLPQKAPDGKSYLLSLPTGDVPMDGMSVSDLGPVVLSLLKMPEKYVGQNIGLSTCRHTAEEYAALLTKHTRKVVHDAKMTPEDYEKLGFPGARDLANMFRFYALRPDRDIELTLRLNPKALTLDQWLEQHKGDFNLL
Sequence of UniProt Q12986 (Q12986 whole entry, looked up): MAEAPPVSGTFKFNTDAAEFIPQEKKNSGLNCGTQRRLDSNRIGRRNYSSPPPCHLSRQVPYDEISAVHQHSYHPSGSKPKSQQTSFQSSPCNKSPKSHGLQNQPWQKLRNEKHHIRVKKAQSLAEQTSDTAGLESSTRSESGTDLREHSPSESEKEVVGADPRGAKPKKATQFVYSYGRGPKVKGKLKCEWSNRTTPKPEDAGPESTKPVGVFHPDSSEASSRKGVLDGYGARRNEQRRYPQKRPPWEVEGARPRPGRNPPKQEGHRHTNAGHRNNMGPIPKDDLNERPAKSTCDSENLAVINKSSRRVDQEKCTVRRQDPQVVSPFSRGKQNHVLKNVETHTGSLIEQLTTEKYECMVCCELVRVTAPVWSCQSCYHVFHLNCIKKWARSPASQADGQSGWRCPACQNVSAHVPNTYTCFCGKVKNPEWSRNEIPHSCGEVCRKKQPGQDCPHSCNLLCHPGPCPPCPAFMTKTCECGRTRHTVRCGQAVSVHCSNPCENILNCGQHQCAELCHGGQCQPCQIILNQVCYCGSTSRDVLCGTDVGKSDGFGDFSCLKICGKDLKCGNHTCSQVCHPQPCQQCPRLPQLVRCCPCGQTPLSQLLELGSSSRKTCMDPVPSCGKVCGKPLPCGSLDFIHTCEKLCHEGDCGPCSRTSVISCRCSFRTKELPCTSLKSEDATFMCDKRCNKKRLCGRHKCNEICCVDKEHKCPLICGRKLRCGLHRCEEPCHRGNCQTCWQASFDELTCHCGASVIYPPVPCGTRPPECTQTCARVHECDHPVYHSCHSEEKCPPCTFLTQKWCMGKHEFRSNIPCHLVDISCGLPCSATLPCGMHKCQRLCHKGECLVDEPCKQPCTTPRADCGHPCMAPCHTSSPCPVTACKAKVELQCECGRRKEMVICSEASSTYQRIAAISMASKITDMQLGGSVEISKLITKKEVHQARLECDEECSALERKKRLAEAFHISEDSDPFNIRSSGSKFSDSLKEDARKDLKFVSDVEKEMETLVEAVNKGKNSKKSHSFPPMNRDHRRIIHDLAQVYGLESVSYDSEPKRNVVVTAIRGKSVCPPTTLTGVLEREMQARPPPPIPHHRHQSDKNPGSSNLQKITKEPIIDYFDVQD
Sequence of UniProt P00846 (P00846 whole entry, looked up): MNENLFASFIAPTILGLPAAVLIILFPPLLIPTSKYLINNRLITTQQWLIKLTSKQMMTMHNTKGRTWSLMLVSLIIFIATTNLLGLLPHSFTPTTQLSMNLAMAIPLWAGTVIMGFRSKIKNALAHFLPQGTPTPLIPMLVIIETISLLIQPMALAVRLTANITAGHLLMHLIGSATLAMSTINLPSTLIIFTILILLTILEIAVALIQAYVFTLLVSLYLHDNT
Sequence of UniProt O75438 (O75438 whole entry, looked up): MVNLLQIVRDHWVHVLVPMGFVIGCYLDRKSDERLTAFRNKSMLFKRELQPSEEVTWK
Sequence of UniProt O43913 (O43913 whole entry, looked up): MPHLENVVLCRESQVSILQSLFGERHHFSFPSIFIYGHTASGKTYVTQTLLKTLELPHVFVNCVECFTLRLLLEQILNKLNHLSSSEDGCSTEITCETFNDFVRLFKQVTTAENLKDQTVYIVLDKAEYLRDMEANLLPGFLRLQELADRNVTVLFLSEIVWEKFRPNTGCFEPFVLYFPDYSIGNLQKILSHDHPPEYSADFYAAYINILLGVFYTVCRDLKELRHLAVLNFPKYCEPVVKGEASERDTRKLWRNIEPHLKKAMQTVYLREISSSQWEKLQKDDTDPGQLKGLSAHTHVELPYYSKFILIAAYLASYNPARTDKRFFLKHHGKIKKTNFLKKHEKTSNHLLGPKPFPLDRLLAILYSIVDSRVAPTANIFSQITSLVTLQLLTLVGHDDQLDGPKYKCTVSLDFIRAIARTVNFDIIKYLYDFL
Sequence of UniProt Q9Y2A7 (Q9Y2A7 whole entry, looked up): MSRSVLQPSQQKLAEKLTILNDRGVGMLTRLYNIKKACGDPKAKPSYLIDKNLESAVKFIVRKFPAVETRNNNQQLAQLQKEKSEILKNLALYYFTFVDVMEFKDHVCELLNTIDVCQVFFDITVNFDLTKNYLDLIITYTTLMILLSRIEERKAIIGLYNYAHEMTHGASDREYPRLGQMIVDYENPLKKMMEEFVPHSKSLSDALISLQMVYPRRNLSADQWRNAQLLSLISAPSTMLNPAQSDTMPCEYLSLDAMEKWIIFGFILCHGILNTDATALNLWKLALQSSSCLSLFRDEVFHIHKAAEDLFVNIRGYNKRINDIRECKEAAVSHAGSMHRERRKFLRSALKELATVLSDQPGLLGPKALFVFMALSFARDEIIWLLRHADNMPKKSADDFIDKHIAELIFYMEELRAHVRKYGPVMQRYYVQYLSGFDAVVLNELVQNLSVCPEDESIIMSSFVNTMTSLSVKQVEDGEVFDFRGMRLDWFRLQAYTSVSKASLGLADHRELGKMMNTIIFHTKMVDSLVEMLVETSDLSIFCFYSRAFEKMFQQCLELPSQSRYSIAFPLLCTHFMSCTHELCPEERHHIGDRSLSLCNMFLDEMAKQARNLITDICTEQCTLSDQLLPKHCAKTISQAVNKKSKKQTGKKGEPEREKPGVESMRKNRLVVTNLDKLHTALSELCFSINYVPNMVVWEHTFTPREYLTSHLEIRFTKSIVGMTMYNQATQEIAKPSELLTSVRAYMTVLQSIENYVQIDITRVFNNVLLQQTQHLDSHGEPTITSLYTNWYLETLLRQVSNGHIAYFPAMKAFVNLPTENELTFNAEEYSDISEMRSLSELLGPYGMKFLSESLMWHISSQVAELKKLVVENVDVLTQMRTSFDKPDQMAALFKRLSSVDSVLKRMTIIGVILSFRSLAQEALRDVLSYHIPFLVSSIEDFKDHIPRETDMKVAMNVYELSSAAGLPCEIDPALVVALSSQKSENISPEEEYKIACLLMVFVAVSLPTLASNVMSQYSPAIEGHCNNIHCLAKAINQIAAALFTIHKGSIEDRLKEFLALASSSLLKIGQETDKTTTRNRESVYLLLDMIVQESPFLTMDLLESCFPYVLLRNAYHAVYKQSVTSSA
Sequence of UniProt P49757 (P49757 whole entry, looked up): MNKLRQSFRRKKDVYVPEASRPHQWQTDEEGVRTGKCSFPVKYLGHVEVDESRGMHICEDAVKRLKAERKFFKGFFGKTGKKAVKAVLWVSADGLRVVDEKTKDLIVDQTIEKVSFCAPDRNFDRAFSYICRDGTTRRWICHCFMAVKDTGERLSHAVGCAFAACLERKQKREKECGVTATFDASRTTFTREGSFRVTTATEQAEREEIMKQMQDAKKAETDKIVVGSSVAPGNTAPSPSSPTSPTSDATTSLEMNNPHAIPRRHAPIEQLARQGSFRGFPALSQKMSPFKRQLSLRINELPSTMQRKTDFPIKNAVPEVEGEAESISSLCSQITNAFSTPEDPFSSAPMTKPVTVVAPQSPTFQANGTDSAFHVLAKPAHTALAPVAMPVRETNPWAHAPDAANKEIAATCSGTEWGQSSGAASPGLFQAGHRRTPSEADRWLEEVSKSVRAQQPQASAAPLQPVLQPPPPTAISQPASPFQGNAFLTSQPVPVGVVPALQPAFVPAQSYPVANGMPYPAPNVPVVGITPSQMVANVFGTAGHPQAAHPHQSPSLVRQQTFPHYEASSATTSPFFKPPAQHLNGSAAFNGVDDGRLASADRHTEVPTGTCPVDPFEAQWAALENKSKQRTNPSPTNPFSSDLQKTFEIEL
Sequence of UniProt Q9Y5B8 (Q9Y5B8 whole entry, looked up): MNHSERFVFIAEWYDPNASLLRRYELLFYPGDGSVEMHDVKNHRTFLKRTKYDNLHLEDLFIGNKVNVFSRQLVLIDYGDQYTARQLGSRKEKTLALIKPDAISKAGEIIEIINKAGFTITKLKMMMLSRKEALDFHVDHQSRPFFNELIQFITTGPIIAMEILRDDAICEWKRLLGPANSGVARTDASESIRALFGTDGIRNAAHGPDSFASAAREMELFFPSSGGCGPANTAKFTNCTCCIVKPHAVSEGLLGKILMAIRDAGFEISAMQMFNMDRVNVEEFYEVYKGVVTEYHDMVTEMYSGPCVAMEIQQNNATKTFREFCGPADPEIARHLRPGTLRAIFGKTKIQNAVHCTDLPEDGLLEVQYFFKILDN

log2 fold change, inactive:
NPC1 (UniProt O15118) 0.025
NFX1 (UniProt Q12986) 0.058
NME7 (UniProt Q9Y5B8) -0.247
NOP53 (UniProt Q9NZM5) 0.005
OAT (UniProt P04181) -0.091
NDUFS4 (UniProt O43181) 0.07
OTUD6B (UniProt Q8N6M0) 0.019
NDUFB8 (UniProt O95169) 0.005
NISCH (UniProt Q9Y2I1) 0.026
OSBPL3 (UniProt Q9H4L5) 0.165
NFYB (UniProt P25208) -0.153
NA isoform 3 (UniProt Q4G0T1) 0.01
NUMB (UniProt P49757) 0.018
NFATC3 (UniProt Q12968) 0
NAGPA (UniProt Q9UK23) 0.056
OXSR1 (UniProt O95747) -0.056
MTHFD1 (UniProt P11586) -0.019
OTULIN (UniProt Q96BN8) -0.143
NEK3 (UniProt P51956) 0.06
MRPS15 (UniProt P82914) 0.089
NMRAL1 (UniProt Q9HBL8) -0.054
MON2 isoform 5 (UniProt Q7Z3U7) -0.019
NPM3 (UniProt O75607) 0.02
ORC5 (UniProt O43913) 0.046
MLST8 (UniProt Q9BVC4) 0.102
MON1B (UniProt Q7L1V2) 0.023
NRDC isoform 2 (UniProt O43847) -0.024
NDUFA12 (UniProt Q9UI09) 0.147
MORC2 (UniProt Q9Y6X9) 0.051
NDUFB1 (UniProt O75438) 0.053
NCKAP1 isoform 2 (UniProt Q9Y2A7) 0.02
MTHFS (UniProt P49914) -0.003
NUP205 (UniProt Q92621) -0.031
MT-ATP6 (UniProt P00846) -0.07
NELFCD (UniProt Q8IXH7) -0.154
MLX (UniProt Q9UH92) 0.062
MRFAP1 (UniProt Q9Y605) -0.013
NSMCE2 (UniProt Q96MF7) 0.009
NNMT (UniProt P40261) 0.021
